Sm TGR block – inhibitors of Schistosoma mansoni thioredoxin glutathione reductase; 360,000 tested, 3% active; Potency, µM (series often up to 114 µM), without a hit: at the highest dose activity change, negative = inhibition, hits mostly inhibitors; Q962Y6; purified TGR, DTNB reduction, TNB absorbance 405 nm; also: potency is read from the fitted curve at half-maximal effect; nearly all actives have a fitted effect of over 60% in size
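Kinetic colorimetric format: TGR-catalysed, NADPH-driven DTNB reduction monitored via TNB absorbance. Enzyme dispensed at 20 nM; compound exposure 15 min at room temperature before reaction start.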
HCMV antiviral – blocks human cytomegalovirus replication | AID 1259415 | 410,000 tested, 4.5% active | HFF cells, HCMV-luciferase reporter, 72 h; active compounds read low | activity change, negative = inhibition, % at 57.5 µM; in the data active = activity change below about -60%; inconclusive = no clear call, values can overlap the other calls; inactive = above about -39%
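Cell-based, HFFs, 1000 cells/well, 16 h 37C; cpds in DMSO + HCMV-luc, MOI 1 PFU/cell; 72 h 37C; OneGlo luminescence after 5 min RT; norm. to buffer vs Salinomycin 10uM.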
FBPA Giardia inh – Giardia lamblia aldolase inhibition; purified Giardia FBPA; Potency, µM (series often up to 59.6 µM), inactives show top-dose activity, negative = inhibition, usual class: inhibitors; 290,000 tested, 0.71% active; also: potency is read from the fitted curve at half-maximal effect; nearly all actives have a fitted effect of over 55% in size
Target sequence (A8B2U2 whole entry, looked up): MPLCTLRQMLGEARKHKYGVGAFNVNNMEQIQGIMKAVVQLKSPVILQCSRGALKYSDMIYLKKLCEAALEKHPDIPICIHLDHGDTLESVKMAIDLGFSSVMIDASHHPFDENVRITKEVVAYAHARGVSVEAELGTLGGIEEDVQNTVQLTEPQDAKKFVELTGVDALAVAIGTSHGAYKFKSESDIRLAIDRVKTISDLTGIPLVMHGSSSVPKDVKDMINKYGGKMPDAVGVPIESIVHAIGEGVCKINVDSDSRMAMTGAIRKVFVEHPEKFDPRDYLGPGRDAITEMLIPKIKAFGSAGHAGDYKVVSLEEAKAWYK
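40 nM FBPA preincubated 10 min at RT with compound (up to 57.5 uM final), then substrate plus GAPDH/TPI/NAD/arsenate coupling and diaphorase/resazurin added. Fluorescence read after 20 min at RT, 525/598 nm.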
Pf growth 48h – inhibits P. falciparum growth in the first generation, 48 h; P. falciparum luciferase growth in erythrocytes, 48 h; Potency, µM (highest dose often 28.7 µM), without a hit: at the top dose activity change, negative = inhibition, most hits filed as inhibitors; 310,000 tested, 5.9% active; also: potency is read from the fitted curve at half-maximal effect
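Here the parasites carry a stable luciferase gene and grow inside erythrocytes in Albumax-based RPMI medium with compound for one erythrocytic cycle. Activity is scored as loss of luminescent signal.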
Pf growth 96h – inhibits malaria parasite growth, 96 h. P. falciparum luciferase reporter growth, 96 h. Potency, µM (series often up to 28.7 µM), for inactives: top-dose activity change, negative = inhibition, usual class: inhibitors. 320,000 tested, 6.9% active; also: potency is read from the fitted curve at half-maximal effect
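P. falciparum expressing integrated firefly luciferase grown in erythrocytes (2% hematocrit, 0.05% parasitemia final) with compounds for 96 hours at 37 C, 5% CO2. Growth inhibition read as loss of luminescence after adding luciferase detection reagent.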
An asterisk follows results filed as active; [ ] = remark or other dose. An excerpt weighted towards active compounds, which were near 14% of everything screened. Unless noted, calls follow the shape of the dose curve; as a rule, active = well fitted curve in the direction sought with a large enough effect; inconclusive = small, poorly fitted or top-dose-only effect, or another doubt; inactive = no such curve, though single readings can be large; an effect the other way counts as inactive or inconclusive. % is scaled to controls: 0 for no effect and ±100 for the full control effect.

CC1CCCCC1NC(=S)NC(=O)c1cccs1 (stereo not given) was read as Sm TGR block 22µM*, HCMV antiviral -32, FBPA Giardia inh -7%, Pf growth 48h inconclusive and Pf growth 96h inconclusive.
For Cc1cc2nc(-c3cccc(NC(=O)c4cccc5ccccc45)c3)oc2cc1C the results were Sm TGR block 6% and HCMV antiviral -7.
For O=C(Nc1ccc(Br)cc1)c1ccccc1CC[N+](=O)[O-] the results were Sm TGR block -6%, HCMV antiviral -12, FBPA Giardia inh -6%, Pf growth 48h inconclusive and Pf growth 96h -9%.
Screening CCOC(=O)c1cc(NC(=O)c2ccc(OC)cc2)c(=O)n2c1oc1ccc(Cl)cc12 returned Sm TGR block 0% and HCMV antiviral -11.
Screening C[C@@H]1CN([C@@H](C)CO)C(=O)c2cc(Br)cnc2O[C@H]1CN(C)C(=O)Nc1ccc2c(c1)OCO2 returned HCMV antiviral 8.
For COc1cccc(Nc2nc(NCCO)nc(N3CCCC3)n2)c1 the results were HCMV antiviral 79.
`COc1ccccc1-c1nnc(C2CCN(C(=O)c3cccc(C)c3)CC2)o1` gave Sm TGR block -1% and HCMV antiviral -65*.
CC(C)CC(COCc1cccc(C(F)(F)F)c1)N1CCN(C(=O)c2cccc(C(F)(F)F)c2)CCC1=O (stereo not given) was read as Sm TGR block -13%, HCMV antiviral 38, FBPA Giardia inh -6%, Pf growth 48h inconclusive and Pf growth 96h 15µM*.
Screening Cc1cccc(-c2csc(N3CCC(C(N)=O)CC3)n2)c1 returned Pf growth 48h inconclusive and Pf growth 96h 14%.
Screening CCOc1ccccc1CN1CCN(Cc2ccc3cc(F)ccc3n2)CC1CCO (stereo not given) returned Sm TGR block 35µM*, HCMV antiviral 60, FBPA Giardia inh -21%, Pf growth 48h 1% and Pf growth 96h inconclusive.
`CCCCN(C(=O)CSCc1c(C)noc1C)c1c(N)n(CCCC)c(=O)[nH]c1=O` gave Sm TGR block 0%, HCMV antiviral -21, Pf growth 48h inconclusive and Pf growth 96h 7%.
Screening CC1(O)C(=O)C2(C)C=CC1C1C(=O)N(c3ccccc3)C(=O)C12 (stereo not given) returned HCMV antiviral -2.
`CC1CCN(CC(O)COC2CC(C)CCC2C(C)C)CC1` (stereo not given) gave HCMV antiviral inconclusive, FBPA Giardia inh 2%, Pf growth 48h 12µM* and Pf growth 96h inconclusive.
`c1ccc(CNc2c3c(nc4ncnn24)CCCC3)nc1` gave Sm TGR block -25%, HCMV antiviral 21, FBPA Giardia inh 23%, Pf growth 48h 7% and Pf growth 96h 8.3µM*.
Screening CCc1ccccc1NC(=O)CNC(=O)c1ccccc1OCc1c(C)noc1C returned Sm TGR block 3%, HCMV antiviral -32, Pf growth 48h -17% and Pf growth 96h -1%.
Screening CCCn1c(SCC(=O)N2CCCC2)nc2c1c(=O)n(C)c(=O)n2C returned Sm TGR block 8%, HCMV antiviral 4, FBPA Giardia inh 0%, Pf growth 48h -20% and Pf growth 96h 1.2µM*.
CCOc1ccc(CCNC(=O)CCS(=O)(=O)c2ccc(C)cc2)cc1OCC was read as Sm TGR block 32µM*, HCMV antiviral -1, FBPA Giardia inh 3%, Pf growth 48h 11%[0.00184 µM] and Pf growth 96h -17%.
`COc1cc(OC)cc(C(=O)Nc2nnc(SCC(=O)NCc3ccco3)s2)c1` gave Sm TGR block inconclusive, HCMV antiviral 42, Pf growth 48h 17% and Pf growth 96h -24%.
Screening CCCNC(=O)Nc1ccc2c(c1)N(C)C(=O)c1ccccc1S2 returned Sm TGR block -10%, HCMV antiviral -25, FBPA Giardia inh 16% and Pf growth 48h -11%.
CCOC(=O)N1CCN(C(=O)C2CCC(=O)N(Cc3ccccc3OC)C2)CC1 (stereo not given) was read as HCMV antiviral 1.
COc1ccc(C(=O)/C=C/C(=O)N(CC(=O)NC2CCCCC2)Cc2cccs2)c(O)c1 was read as Sm TGR block 1.6µM*, HCMV antiviral -100*, FBPA Giardia inh -3%, Pf growth 48h inconclusive and Pf growth 96h 14%.
`S=C(NCCCc1ccccc1)NCc1ccccc1` gave Sm TGR block 4%, HCMV antiviral -83*, Pf growth 48h -24% and Pf growth 96h -13%.
`Cc1cc(OC(C)C(=O)NCc2ccncc2)c2c3c(c(=O)oc2c1)CCCC3` (stereo not given) gave Sm TGR block 21%, HCMV antiviral -3, FBPA Giardia inh 4%, Pf growth 48h -17% and Pf growth 96h -10%.
Screening O=C(CN1C(=O)/C(=C/c2ccc(F)cc2)SC1=S)NC1CCS(=O)(=O)C1 (stereo not given) returned Sm TGR block 4%, HCMV antiviral inconclusive, FBPA Giardia inh 1%, Pf growth 48h 51% and Pf growth 96h 21%.
For N#Cc1cc2cc3c(cc2nc1Cl)OCCO3 the results were HCMV antiviral 33.
For COc1ccc(S(=O)(=O)c2c(Nc3c(C)cccc3C)sc(C(=O)c3ccc4c(c3)OCO4)c2N)cc1 the results were Sm TGR block -6% and HCMV antiviral -87*.
CC(=O)NC1=NN(C(C)=O)C(C)(c2ccco2)S1 (stereo not given) was read as Sm TGR block 4%, HCMV antiviral -29, FBPA Giardia inh 1%, Pf growth 48h inconclusive and Pf growth 96h -11%.
`COc1ccc(CCNC(=O)c2cc3c(=O)n4ccccc4nc3n(CCCN3CCOCC3)c2=N)cc1` gave Sm TGR block -9%, HCMV antiviral inconclusive, FBPA Giardia inh 6%, Pf growth 48h inconclusive and Pf growth 96h inconclusive.

Compound activity: PubChem BioAssay, National Center for Advancing Translational Sciences (NCATS)
